Assay results reported in PubChem BioAssay AID720724 (Broad Institute, 2013).
Measured potencies and affinities stand elsewhere. Activity calls are given as the source filed them.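 Rule for the calls: active = signal falls with a fitted half-maximal dose at most twice the top dose, in every run; inconclusive = steady partial drop, poor fit, or runs disagree; inactive = flat, rising or too weak in every run.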

Assay: EF1alpha-driven Renilla reporter with control 3'UTR suppression – Clone20-Shn3RL cells, dual-Glo, cherry-pick, set 2, counter-screen for Shn3 3'UTR targeting project, dose response (AID 720724)
Conditions: renilla luciferase luminescence, 24 h; series mostly up to 35 µM; activity change, negative = inhibition: at the top concentration

| Compound | activity change, negative = inhibition |
| --- | --- |
| CCCCOCCCNc1ncnc2c1[nH]c1ccccc12 | -8.33% (inactive) |
| O=C(c1n[nH]c(=O)c2ccccc12)N1CCN(C2c3ccccc3-c3ccccc32)CC1 | -29.2% (inactive) |
| Fc1ccc(-n2nnnc2-c2cnc(-c3cccs3)nc2C(F)(F)F)cc1 | -25% (inactive) |
| Cn1nc(CC(=O)Nc2ccc3c(c2)OCCO3)c2ccccc2c1=O | -22.5% (inactive) |
| CC(=O)Nc1ccc(OCC(=O)Nc2ccc(Cl)c(S(=O)(=O)N3CCOCC3)c2)cc1 | -40% (inactive) |
| Cc1cccc(CSc2cccc3cccnc23)c1 | 33.3% (inactive) |
| COc1ccc(C(=O)Nc2nc3ccccc3s2)c(OC)c1 | 87.5% (inactive) |
| CC(C)Cn1c(N)c(C(=O)COC(=O)C2Cc3ccccc3CN2S(C)(=O)=O)c(=O)n(C)c1=O (centres undefined) | -46.7% (inactive) |
| CNc1ccccc1C(C)(C)c1cc(-c2cccc(OC)c2)no1 | -40% (inactive) |
| CCOC(=O)c1cn(CC(=O)Nc2cccc(Cl)c2C)nn1 | -30% (inactive) |
| CC(C)[C@H](NC(=O)OC(C)(C)C)c1nnc(S(=O)(=O)Cc2c(F)cccc2Cl)o1 | -20% (inactive) |
| CC(Oc1ccc(F)cc1)C(=O)N(CCC1=CCCCC1)c1c(N)n(Cc2ccccc2)c(=O)[nH]c1=O (centres undefined) | 25% (inactive) |
| CCOC(=O)N1CCN(c2ccc(S(=O)(=O)N(Cc3ccccc3)Cc3ccccc3)cn2)CC1 | 10% (inactive) |
| CC(C)CCOc1cccc(OCC(=O)Nc2ccncc2)c1 | -30% (inactive) |
| CCOC(=O)c1oc2ccc(S(=O)(=O)n3nc(-c4ccc(OC)cc4)cc3N)cc2c1C | 2.5% (inactive) |
| Cn1c(=O)c2c(nc(NCc3ccco3)n2CCc2ccccc2)n(C)c1=O | -28.3% (inactive) |
| CCN(CC)Cc1c(O)ccc2c1O/C(=C\C=C\c1ccccc1)C2=O | -25% (inactive) |

| Compound | activity change, negative = inhibition |
| --- | --- |
| COc1ccc(-n2ncc3c(N4CCCCC4)ncnc32)cc1 | -12.5% (inactive) |
| O=C(c1cc(COc2ccc3ncccc3c2)on1)N1CCCCCC1 | -12.5% (inactive) |
| CCn1c(CNC(=O)c2cc(OC)c(OC)c(OC)c2)cc2cc(C)ccc21 | -10% (inactive) |
| CCc1ccccc1NC(=O)COC(=O)c1c(C)nsc1NC | -32.5% (inactive) |
| CCCn1c(C)cc(C(=O)CN2C(=O)c3ccccc3S2(=O)=O)c1C | 20% (inactive) |
| CC(C)(C)C(=O)Nc1ccc(NC(=O)c2ccco2)nc1 | -20% (inactive) |
| Cc1ccc(-c2cn3cc(C)ccc3n2)cc1 | -12.5% (inactive) |
| COc1ccc(OCc2cccc(C(=O)O)c2)cc1 | -29.2% (inactive) |
| Cc1ccccc1OCCOC(=O)c1cc(S(=O)(=O)N2CCCCC2)ccc1N1CCOCC1 | -30% (inactive) |
| COc1ccc(NS(=O)(=O)c2ccc(OC)c(N(C)S(=O)(=O)c3ccc(Cl)cc3)c2)cc1 | -10% (inactive) |
| CCCCN1CC(COCc2ccccc2)Oc2cccc(Oc3ccc(C(C)C)cc3)c2S1(=O)=O (centres undefined) | -36.7% (inactive) |
| CC(C)(C)C(=O)Nc1cc2nn(-c3ccccc3)nc2cc1Cl | -20% (inactive) |
| c1ccc(-c2noc(-c3ccc4ccccc4c3)n2)nc1 | -20% (inactive) |
| O=C(NCCc1ccccc1)c1ccc2c(c1)OCCCO2 | -25% (inactive) |
| Cc1cc(C(=O)COC(=O)c2ccccc2O)c(C)n1Cc1cccs1 | -29.2% (inactive) |
| Cc1ccc(-c2nc3ncccc3o2)cc1NC(=O)c1sc2ccccc2c1Cl | -12.5% (inactive) |
| O=C(NCCc1ccccc1)c1ccc2c(c1)OCCO2 | 0% (inactive) |
